What all share (experiment): PBM; 200 nM protein, PBS
Common to all, as to conditions: dsDNA, one strand shown

For assay [1], the target named is SHOX (Homo sapiens, UniProt O15266 103-189).
Assay [2] concerns the target PRRX1 (Homo sapiens, UniProt P54821 80-166, F113S).
Assay [3] addresses PITX2 (Homo sapiens, UniProt Q99697 72-157).
Assay [4] has as its target SHOX (Homo sapiens, UniProt O15266 103-189, R173C).
Assay [5] concerns the target PRRX1 (Homo sapiens, UniProt P54821 80-166).
Assay [6] concerns the target T1, PAX4 (Homo sapiens, UniProt O43316 9-242, R200K).
T1 sequence: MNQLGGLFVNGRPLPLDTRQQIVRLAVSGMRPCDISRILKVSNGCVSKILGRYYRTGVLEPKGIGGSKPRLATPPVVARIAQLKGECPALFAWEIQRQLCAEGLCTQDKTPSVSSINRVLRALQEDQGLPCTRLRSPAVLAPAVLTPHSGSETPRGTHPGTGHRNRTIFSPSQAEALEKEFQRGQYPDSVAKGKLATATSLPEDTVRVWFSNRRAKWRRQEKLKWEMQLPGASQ

The target in assay [7] is T2, PAX4 (Homo sapiens, UniProt O43316 9-242).
T2 sequence: T1 sequence with K192R

The target in assay [8] is T3, NKX2-6 (Homo sapiens, UniProt A6NCS4 118-204, R150C).
T3 sequence: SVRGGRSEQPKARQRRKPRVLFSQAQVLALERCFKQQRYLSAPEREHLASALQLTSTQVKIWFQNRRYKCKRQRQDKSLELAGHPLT

The target in assay [9] is T4, PAX4 (Homo sapiens, UniProt O43316 9-242, R200Q).
T4 sequence: T1 sequence with K192Q

Assay [10] addresses T5, PAX4 (Homo sapiens, UniProt O43316 9-242, F177V).
T5 sequence: T1 sequence with F169V, K192R

In assay [11] the target is T6, PAX4 (Homo sapiens, UniProt O43316 9-242, F177Y).
T6 sequence: T1 sequence with F169Y, K192R

Assay [12] deals with T7, PAX4 (Homo sapiens, UniProt O43316 9-242, R227W).
T7 sequence: T1 sequence with K192R, R219W

Assay [13] has as its target MSX2 (Homo sapiens, UniProt P35548 130-214, R199I).
Assay [14] has as its target MSX2 (Homo sapiens, UniProt P35548 130-214).
Assay [15] addresses MSX2 (Homo sapiens, UniProt P35548 130-214, F161Y).
Assay [16] has as its target HOXB9 (Homo sapiens, UniProt P17482 171-250).
Assay [17] has as its target HOXB9 (Homo sapiens, UniProt P17482 171-250, R186Q).
Assay [18] addresses HOXC10 (Homo sapiens, UniProt Q9NYD6 254-340).
For assay [19], the target named is HOXD13 (Homo sapiens, UniProt P35453 263-343, T313R).
The target of assay [20] is HOXD13 (Homo sapiens, UniProt P35453 263-343).
The target in assay [21] is HOXC10 (Homo sapiens, UniProt Q9NYD6 254-340, K271E).
For assay [22], the target named is HOXD13 (Homo sapiens, UniProt P35453 263-343, T313A).
Assay [23] concerns the target ALX1 (Homo sapiens, UniProt Q15699 118-204, L144V).
Assay [24] deals with ALX3 (Homo sapiens, UniProt O95076 139-225, N203Q).
Assay [25] addresses ALX1 (Homo sapiens, UniProt Q15699 118-204, L144R).
The target of assay [26] is ALX3 (Homo sapiens, UniProt O95076 139-225).
Assay [27] concerns the target ALX3 (Homo sapiens, UniProt O95076 139-225, L168Q).
In assay [28] the target is ALX3 (Homo sapiens, UniProt O95076 139-225, L168V).
Assay [29] has as its target ALX1 (Homo sapiens, UniProt Q15699 118-204).
The target of assay [30] is ALX3 (Homo sapiens, UniProt O95076 139-225, N203S).
For assay [31], the target named is ALX4 (Homo sapiens, UniProt Q9H161 200-286).
Assay [32] concerns the target ALX4 (Homo sapiens, UniProt Q9H161 200-286, Q225E).
Assay [33] deals with PROP1 (Homo sapiens, UniProt O75360 56-141).
For assay [34], the target named is PROP1 (Homo sapiens, UniProt O75360 56-141, R99H).
Assay [35] addresses PROP1 (Homo sapiens, UniProt O75360 56-141, F88S).

Positions count from the first letter of the chain named.

Results on eight sequences are retold here after publication PMC11006913.

Sequence of SHOX (Homo sapiens, UniProt O15266 103-189, R173C) (O15266 103-189 R173C): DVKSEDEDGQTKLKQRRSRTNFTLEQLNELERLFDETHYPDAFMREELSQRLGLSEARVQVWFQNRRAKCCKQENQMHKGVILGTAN
Sequence of SHOX (Homo sapiens, UniProt O15266 103-189) (O15266 103-189): as the sequence (O15266 103-189 R173C) above, with C71R counted along it
Sequence of ALX3 (Homo sapiens, UniProt O95076 139-225) (O95076 139-225): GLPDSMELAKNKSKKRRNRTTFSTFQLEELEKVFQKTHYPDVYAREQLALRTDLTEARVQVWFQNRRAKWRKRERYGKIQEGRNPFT
Sequence of HOXC10 (Homo sapiens, UniProt Q9NYD6 254-340, K271E) (Q9NYD6 254-340 K271E): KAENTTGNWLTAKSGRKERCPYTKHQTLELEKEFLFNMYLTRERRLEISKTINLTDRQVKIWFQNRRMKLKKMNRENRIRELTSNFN
Sequence of HOXC10 (Homo sapiens, UniProt Q9NYD6 254-340) (Q9NYD6 254-340): as the sequence (Q9NYD6 254-340 K271E) above, with E18K counted along it
Sequence of ALX1 (Homo sapiens, UniProt Q15699 118-204) (Q15699 118-204): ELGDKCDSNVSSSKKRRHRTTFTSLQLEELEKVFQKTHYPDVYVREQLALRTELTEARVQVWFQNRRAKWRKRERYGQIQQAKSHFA
Sequence of MSX2 (Homo sapiens, UniProt P35548 130-214, R199I) (P35548 130-214 R199I): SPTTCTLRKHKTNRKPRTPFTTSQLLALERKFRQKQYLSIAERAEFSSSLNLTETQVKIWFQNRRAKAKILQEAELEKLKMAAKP
Sequence of ALX1 (Homo sapiens, UniProt Q15699 118-204, L144R) (Q15699 118-204 L144R): as the sequence (Q15699 118-204) above, with L27R counted along it
Sequence of PRRX1 (Homo sapiens, UniProt P54821 80-166, F113S) (P54821 80-166 F113S): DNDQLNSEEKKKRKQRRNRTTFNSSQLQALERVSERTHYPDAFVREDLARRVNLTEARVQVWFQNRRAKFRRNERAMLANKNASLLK
Sequence of ALX3 (Homo sapiens, UniProt O95076 139-225, N203Q) (O95076 139-225 N203Q): as the sequence (O95076 139-225) above, with N65Q counted along it
Sequence of MSX2 (Homo sapiens, UniProt P35548 130-214) (P35548 130-214): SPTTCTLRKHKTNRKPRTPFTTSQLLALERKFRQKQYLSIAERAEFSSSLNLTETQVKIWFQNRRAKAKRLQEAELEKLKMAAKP
Sequence of MSX2 (Homo sapiens, UniProt P35548 130-214, F161Y) (P35548 130-214 F161Y): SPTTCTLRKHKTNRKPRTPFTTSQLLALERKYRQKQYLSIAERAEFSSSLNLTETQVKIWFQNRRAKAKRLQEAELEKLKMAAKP
Sequence of ALX3 (Homo sapiens, UniProt O95076 139-225, L168Q) (O95076 139-225 L168Q): as the sequence (O95076 139-225) above, with L30Q counted along it
Sequence of PRRX1 (Homo sapiens, UniProt P54821 80-166) (P54821 80-166): as the sequence (P54821 80-166 F113S) above, with S34F counted along it
Sequence of ALX3 (Homo sapiens, UniProt O95076 139-225, N203S) (O95076 139-225 N203S): as the sequence (O95076 139-225) above, with N65S counted along it
Sequence of ALX3 (Homo sapiens, UniProt O95076 139-225, L168V) (O95076 139-225 L168V): as the sequence (O95076 139-225) above, with L30V counted along it
Sequence of ALX1 (Homo sapiens, UniProt Q15699 118-204, L144V) (Q15699 118-204 L144V): as the sequence (Q15699 118-204) above, with L27V counted along it
Sequence of PROP1 (Homo sapiens, UniProt O75360 56-141) (O75360 56-141): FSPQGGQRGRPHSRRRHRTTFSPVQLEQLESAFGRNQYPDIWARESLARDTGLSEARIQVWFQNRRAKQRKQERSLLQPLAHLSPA
Sequence of ALX4 (Homo sapiens, UniProt Q9H161 200-286, Q225E) (Q9H161 200-286 Q225E): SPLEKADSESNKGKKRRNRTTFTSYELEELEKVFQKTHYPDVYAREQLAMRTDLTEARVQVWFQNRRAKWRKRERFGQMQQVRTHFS
Sequence of PROP1 (Homo sapiens, UniProt O75360 56-141, R99H) (O75360 56-141 R99H): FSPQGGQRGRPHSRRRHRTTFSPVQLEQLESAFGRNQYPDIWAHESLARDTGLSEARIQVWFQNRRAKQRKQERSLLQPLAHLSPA
Sequence of HOXD13 (Homo sapiens, UniProt P35453 263-343, T313A) (P35453 263-343 T313A): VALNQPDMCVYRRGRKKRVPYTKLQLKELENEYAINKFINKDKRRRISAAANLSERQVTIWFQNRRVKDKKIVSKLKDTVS
Sequence of HOXB9 (Homo sapiens, UniProt P17482 171-250) (P17482 171-250): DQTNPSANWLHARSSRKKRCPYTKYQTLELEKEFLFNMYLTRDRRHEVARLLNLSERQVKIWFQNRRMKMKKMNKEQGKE
Sequence of HOXD13 (Homo sapiens, UniProt P35453 263-343, T313R) (P35453 263-343 T313R): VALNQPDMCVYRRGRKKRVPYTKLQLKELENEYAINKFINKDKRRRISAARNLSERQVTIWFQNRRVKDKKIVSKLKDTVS
Sequence of ALX4 (Homo sapiens, UniProt Q9H161 200-286) (Q9H161 200-286): as the sequence (Q9H161 200-286 Q225E) above, with E26Q counted along it
Sequence of HOXD13 (Homo sapiens, UniProt P35453 263-343) (P35453 263-343): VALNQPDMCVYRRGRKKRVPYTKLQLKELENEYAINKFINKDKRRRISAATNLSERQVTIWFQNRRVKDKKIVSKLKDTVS
Sequence of PROP1 (Homo sapiens, UniProt O75360 56-141, F88S) (O75360 56-141 F88S): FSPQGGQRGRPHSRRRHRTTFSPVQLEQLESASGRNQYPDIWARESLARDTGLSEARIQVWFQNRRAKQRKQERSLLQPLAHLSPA
Sequence of HOXB9 (Homo sapiens, UniProt P17482 171-250, R186Q) (P17482 171-250 R186Q): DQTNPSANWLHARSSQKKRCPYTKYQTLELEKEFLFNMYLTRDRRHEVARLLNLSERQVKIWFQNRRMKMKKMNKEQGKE

Take CCCGGCAC: the binding signal in [1] was 7.01 upbm affinity estimate (log intensity, higher = more binding, comparable within an allelic series); in assay [2], 9.16 upbm affinity estimate (log intensity, higher = more binding, comparable within an allelic series); in assay [3], 7.81 upbm affinity estimate (log intensity, higher = more binding, comparable within an allelic series); in [4], 7.19 upbm affinity estimate (log intensity, higher = more binding, comparable within an allelic series); in assay [5], 9.19 upbm affinity estimate (log intensity, higher = more binding, comparable within an allelic series).

As for CACCACCC, the binding signal in [1] was 7.17 upbm affinity estimate (log intensity, higher = more binding, comparable within an allelic series); in assay [6], 9.48 upbm affinity estimate (log intensity, higher = more binding, comparable within an allelic series); in assay [7] it was 9.49 upbm affinity estimate (log intensity, higher = more binding, comparable within an allelic series); in [8], 9.46 upbm affinity estimate (log intensity, higher = more binding, comparable within an allelic series); in assay [9], 9.54 upbm affinity estimate (log intensity, higher = more binding, comparable within an allelic series); in [4], 7.25 upbm affinity estimate (log intensity, higher = more binding, comparable within an allelic series). Besides, the binding signal was 9.4 upbm affinity estimate (log intensity, higher = more binding, comparable within an allelic series) in [10]; 9.47 upbm affinity estimate (log intensity, higher = more binding, comparable within an allelic series) in [11]; 9.4 upbm affinity estimate (log intensity, higher = more binding, comparable within an allelic series) in assay [12].

Take CGAACCGC: the binding signal in assay [1] was 7.29 upbm affinity estimate (log intensity, higher = more binding, comparable within an allelic series); in assay [2], 9.29 upbm affinity estimate (log intensity, higher = more binding, comparable within an allelic series); in [4], 7.2 upbm affinity estimate (log intensity, higher = more binding, comparable within an allelic series); in assay [5], 9.38 upbm affinity estimate (log intensity, higher = more binding, comparable within an allelic series).

With GCCTTGCC, the binding signal in [1] was 7.17 upbm affinity estimate (log intensity, higher = more binding, comparable within an allelic series); in [13], 9.62 upbm affinity estimate (log intensity, higher = more binding, comparable within an allelic series); in [4], 7.18 upbm affinity estimate (log intensity, higher = more binding, comparable within an allelic series); in [14], 9.57 upbm affinity estimate (log intensity, higher = more binding, comparable within an allelic series); in assay [15] it was 9.57 upbm affinity estimate (log intensity, higher = more binding, comparable within an allelic series).

For the sequence GTACAATA, the binding signal is 8.08 upbm affinity estimate (log intensity, higher = more binding, comparable within an allelic series) in [1]; 9.8 upbm affinity estimate (log intensity, higher = more binding, comparable within an allelic series) in assay [16]; 9.79 upbm affinity estimate (log intensity, higher = more binding, comparable within an allelic series) in assay [17].

Regarding CCCTTCGA, the binding signal was 6.95 upbm affinity estimate (log intensity, higher = more binding, comparable within an allelic series) in assay [1]; 10 upbm affinity estimate (log intensity, higher = more binding, comparable within an allelic series) in assay [18]; 9.49 upbm affinity estimate (log intensity, higher = more binding, comparable within an allelic series) in [19]; 7.13 upbm affinity estimate (log intensity, higher = more binding, comparable within an allelic series) in assay [4]; 9.43 upbm affinity estimate (log intensity, higher = more binding, comparable within an allelic series) in assay [20]; 10.1 upbm affinity estimate (log intensity, higher = more binding, comparable within an allelic series) in assay [21]. Moreover, the binding signal in assay [22] is 9.48 upbm affinity estimate (log intensity, higher = more binding, comparable within an allelic series).

For the sequence GCCTGCCC, the binding signal in assay [1] is 7.04 upbm affinity estimate (log intensity, higher = more binding, comparable within an allelic series); in [18], 10.1 upbm affinity estimate (log intensity, higher = more binding, comparable within an allelic series); in assay [23], 6.56 upbm affinity estimate (log intensity, higher = more binding, comparable within an allelic series); in assay [24], 7.64 upbm affinity estimate (log intensity, higher = more binding, comparable within an allelic series); in assay [4] it was 7.13 upbm affinity estimate (log intensity, higher = more binding, comparable within an allelic series); in assay [25] it was 6.58 upbm affinity estimate (log intensity, higher = more binding, comparable within an allelic series). The binding signal was 10 upbm affinity estimate (log intensity, higher = more binding, comparable within an allelic series) in [21]; 7.67 upbm affinity estimate (log intensity, higher = more binding, comparable within an allelic series) in assay [26]; 7.69 upbm affinity estimate (log intensity, higher = more binding, comparable within an allelic series) in assay [27]; 7.69 upbm affinity estimate (log intensity, higher = more binding, comparable within an allelic series) in assay [28]; 6.62 upbm affinity estimate (log intensity, higher = more binding, comparable within an allelic series) in [29]; 7.72 upbm affinity estimate (log intensity, higher = more binding, comparable within an allelic series) in assay [30].

For the sequence CAAATTAG, the binding signal in assay [1] is 11.8 upbm affinity estimate (log intensity, higher = more binding, comparable within an allelic series); in assay [31], 13.6 upbm affinity estimate (log intensity, higher = more binding, comparable within an allelic series); in [6] it was 11.8 upbm affinity estimate (log intensity, higher = more binding, comparable within an allelic series); in assay [7], 12.4 upbm affinity estimate (log intensity, higher = more binding, comparable within an allelic series); in [32], 12.4 upbm affinity estimate (log intensity, higher = more binding, comparable within an allelic series); in assay [13] it was 12.1 upbm affinity estimate (log intensity, higher = more binding, comparable within an allelic series). Also, the binding signal in assay [23] is 11.3 upbm affinity estimate (log intensity, higher = more binding, comparable within an allelic series); in assay [24] it was 8.31 upbm affinity estimate (log intensity, higher = more binding, comparable within an allelic series); in assay [9] it was 12.3 upbm affinity estimate (log intensity, higher = more binding, comparable within an allelic series); in assay [4] it was 9.26 upbm affinity estimate (log intensity, higher = more binding, comparable within an allelic series); in assay [25], 10.9 upbm affinity estimate (log intensity, higher = more binding, comparable within an allelic series); in [10], 10.4 upbm affinity estimate (log intensity, higher = more binding, comparable within an allelic series). Besides, the binding signal in [14] was 13.3 upbm affinity estimate (log intensity, higher = more binding, comparable within an allelic series); in assay [26] it was 12.2 upbm affinity estimate (log intensity, higher = more binding, comparable within an allelic series); in [11] it was 11 upbm affinity estimate (log intensity, higher = more binding, comparable within an allelic series); in assay [33] it was 11.1 upbm affinity estimate (log intensity, higher = more binding, comparable within an allelic series); in assay [34], 10.7 upbm affinity estimate (log intensity, higher = more binding, comparable within an allelic series); in assay [27] it was 10.1 upbm affinity estimate (log intensity, higher = more binding, comparable within an allelic series). Further, the binding signal in assay [28] is 9.51 upbm affinity estimate (log intensity, higher = more binding, comparable within an allelic series); in assay [35], 7.47 upbm affinity estimate (log intensity, higher = more binding, comparable within an allelic series); in assay [15], 12.9 upbm affinity estimate (log intensity, higher = more binding, comparable within an allelic series); in [12], 11 upbm affinity estimate (log intensity, higher = more binding, comparable within an allelic series); in assay [29], 12.1 upbm affinity estimate (log intensity, higher = more binding, comparable within an allelic series); in assay [30] it was 8.39 upbm affinity estimate (log intensity, higher = more binding, comparable within an allelic series).
